The record followed here is PubChem BioAssay.

“And” between values parts separate entries of the source, which are not always exact repeats. Equal values may be shown once. The source made the active and inactive calls. Unless noted, no stated cut-off is given here; in the data, active means inhibition above about 80%; inactive means the rest.

Broadly, the inhibition is the relative decrease from the control value, in per cent.

Test [1] concerns Hepatitis C virus NS3 helicase. Nature of the test: blockers of NS3h binding to ssDNA – biochemical, fluorescence polarization, LOPAC1280 library, primary screen (AID 687035; in the data active means inhibition above about 37%). Conditions: Purified HCV NS3 helicase, Cy5-dT15 ssDNA binding fluorescence polarization; stronger effect = higher value; concentration not given here.
Test [2] is described as follows: compounds altering Cy5-DNA-NS3h complex signal – biochemical, LOPAC1280, artefact control for HCV NS3 helicase inhibitor project (AID 687037; call rule not given here). The conditions noted are these: Cy5-DNA-NS3h complex fluorescence interference counterscreen. A general note: The purpose of a counterscreen is to sort out artefacts and off-target activity.
A short description of test [3]: blockers of cellular phospholipid synthesis – cell-based, LOPAC library, screen 4, primary screen (AID 1347384; call rule not given here). The conditions noted are these: animal cells, phospholipid biosynthesis inhibition screen; at 10 µM.
The nature of test [4]: galactose survival enhancers in mitochondrial complex I cybrids – cell-based, galactose medium, ATP luminescence, primary screen (AID 1645843;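 active means z-score of at least 1.8 in each of two replicates, scored against plate mean and spread of sample wells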;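 further: positive z means more ATP and so rescue of galactose-driven cybrid death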). Conditions: complex I mutant cybrid cells, 72 h, stronger effect = higher value.
Test [5] can be described thus: growth inhibition, single agents and combos, LFS_MB_1R, cell-based, cisplatin or BGB combos, synergistic combos for chromothripsis tumors (AID 1671452).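 Further: cells exposed for 96 hours before readout.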 Conditions: LFS_MB_1R medulloblastoma cells, stronger effect = higher value.
Test [6] can be described thus: growth inhibition, single agents and combos, CRL2098, cell-based, BGB or cisplatin IC20 combos, synergistic combos for chromothripsis tumors (AID 1671454).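 Further: cells exposed for 96 h before readout; 0% = vehicle DMSO and 100% = killing by high DMSO.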 Conditions: CRL2098 osteosarcoma cells, drug combinations, stronger effect = higher value.
Test [7] in a line: growth inhibition, single agents and combos, HD-MB03, cell-based, BGB or cisplatin IC20 combos, synergistic combos for chromothripsis tumors (AID 1671455; in the data active means inhibition above about 83%;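 further: 0% = vehicle DMSO and 100% = high DMSO as cytotoxic control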). The conditions noted are these: HD-MB03 medulloblastoma cells, stronger effect = higher value.
The nature of test [8]: growth inhibition, single agents and combos, UWB1.289, cell-based, BGB or cisplatin combos, synergistic combos for chromothripsis tumors (AID 1671456).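 Further: cells exposed to compound for four days; 0% = vehicle DMSO and 100% = killing by high DMSO.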 The conditions noted are these: UWB1.289 ovarian carcinoma cells, stronger effect = higher value.
A short description of test [9]: growth inhibition, single agents and combos, LFS_MB_2R, cell-based, cisplatin combos, synergistic combos for chromothripsis tumors (AID 1671457).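 Further: cells exposed to compound for four days before readout.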 The conditions noted are these: LFS_MB_2R medulloblastoma cells, stronger effect = higher value.
Test [10] is described as follows: UWB1.289_BRCA1 ovarian cancer growth, cell-based, BGB or cisplatin combinations (AID 1671459). The conditions noted are these: UWB1.289 BRCA1 ovarian carcinoma, drug combinations, stronger effect = higher value.
Test [11] in a line: drug combination toxicity in non-malignant astrocytes – cell-based, BGB or cisplatin IC20 combos, cytotoxicity control for chromothriptic childhood tumor combination screen (AID 1671460).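 Further: cells exposed to compounds for 96 hours before viability readout; 0% = vehicle and 100% = killing control.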 Conditions: Human astrocytes, viability inhibition, drug combinations, at 0.5 µM, stronger effect = higher value.
Test [12] in a line: liver-stage malaria parasite load reduction – cell-based, known kinase inhibitor set, luminescence, hepatoma host viability (AID 624392; call rule not given here;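 further: infected cells incubated roughly two days before readout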). The conditions noted are these: Plasmodium liver stage in hepatoma cells, luciferase luminescence, concentration not given here; liver cell % of control: measured here: host liver cell viability; parasite % of control: stronger effect = lower value.
Test [13] in a line: compounds altering circadian rhythm period length – cell-based, LOPAC library, luminescence reporter (AID 2774; call rule not given here;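 further: values are relative to mean of DMSO wells on each plate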). The conditions noted are these: circadian reporter cells, at 7 µM, actives lie on both sides.
Where [14] appears, read: measured here: combination with BGB IC40, at 0.05 µM.
The mark [15] stands for this setting: measured here: combination with cisplatin, at 0.5 µM.
Where [16] appears, read: measured here: combination with cisplatin, at 5 µM.
The mark [17] stands for this setting: measured here: combination with BGB at IC20, at 0.5 µM.
The mark [18] stands for this setting: measured here: combination with cisplatin at IC20, at 0.5 µM.
The mark [19] stands for this setting: measured here: combo with BGB at IC20, at 0.5 µM.
Setting [20] is: measured here: combo with cisplatin at IC20, at 0.5 µM.
Where [21] appears, read: measured here: inhibition with BGB combination, at 0.05 µM.
The mark [22] stands for this setting: measured here: inhibition with cisplatin combination, at 0.05 µM.
Where [23] appears, read: BGB combination, concentration series, at 5 µM.
The mark [24] stands for this setting: cisplatin combination, concentration series, at 5 µM.
Where [25] appears, read: measured here: combo with BGB IC20.
Where [26] appears, read: measured here: combo with cisplatin IC20.

Turning to `COC(=O)C1=CO[C@@H](O)[C@@H]2C(CO)=CC[C@H]12`, the inhibition in test [1] is -3% (inactive). The fluorescence ratio (interference) in [2] is 1 (inactive). Besides, in [3], the outcome was inactive. Further, the z-score in test [4] is -0.175 (inactive).
Regarding `CO[C@H]1/C=C/O[C@@]2(C)Oc3c(C)c(O)c4c(O)c(c(/C=N\N5CCN(C6CCCC6)CC5)c(O)c4c3C2=O)NC(=O)/C(C)=C\C=C\[C@H](C)[C@H](O)[C@@H](C)[C@@H](O)[C@@H](C)[C@H](OC(C)=O)[C@@H]1C`, the inhibition was -26.5% (inactive) in test [5] (at 0.5 µM); 5.18% in test [5] (setting [14]); -21.5% in test [5] (setting [15]); -13.2% in [5] (setting [16]); -17.9% (inactive) in [6] (at 0.5 µM); -42.5% in test [6] (setting [17]). The inhibition in test [6] (setting [18]) is -28.1%; in test [7] (at 0.5 µM), -12% (inactive); in [7] (setting [19]) it was -9.84%; in test [7] (setting [20]), -22%; in [8] (at 0.5 µM) it was 0.22% (inactive); in test [8] (setting [21]), -17.7%. The inhibition in test [8] (setting [22]) was -11.8%; in test [9] (at 0.5 µM) it was -7.15% (inactive); in [9] (setting [15]) it was -29.8%; in [9] (setting [16]), -34%; in test [10] (setting [23]), 4.16%; in test [10] (at 0.5 µM) it was -5.57% (inactive). The inhibition in test [10] (setting [24]) is 10.5%; in [11] it was -10.7% (inactive); in test [11] (setting [25]), -21%; in [11] (setting [26]) it was -11%.
`COc1cc(C(=O)NC2CCN(C)CC2)ccc1Nc1ncc2c(n1)N(C1CCCC1)CCC(=O)N2C(C)C`: in test [12], the liver cell % of control was found to be 99.8% and the parasite % of control is 139% (inactive).
Turning to `CC(C)(N)c1ccc(-c2nc3ccccc3nc2-c2ccccc2)cc1`, in test [12], the liver cell % of control was 41.6% and 76.6% and 85.6%; the parasite % of control is 0.22% (inactive) and 84.1% (inactive) and 92.8% (inactive).
On to `CN(C)Cc1ccc(-c2nc3cccc4c3n2CCNC4=O)cc1`, for which the inhibition in [5] (at 0.5 µM) is -21.9% (inactive) and -12.8% (inactive); in test [5] (setting [14]) it was -8.61% and -31.3%; in test [5] (setting [15]) it was -36.5% and -4.44%; in test [5] (setting [16]), -20.1% and -27.3%; in test [6] (at 0.5 µM), -12.7% (inactive) and -34.7% (inactive); in test [6] (setting [17]), 3.27% and -18.3%. Further, the inhibition in [6] (setting [18]) was -10.7% and -61.5%; in test [7] (at 0.5 µM), -4.1% (inactive) and -8.91% (inactive); in test [7] (setting [19]) it was -6.79% and -18.1%; in [7] (setting [20]), -1.2% and -11.2%; in [8] (at 0.5 µM), 2.77% (inactive) and -2.19% (inactive); in [8] (setting [21]) it was -14.3% and 1.91%. The inhibition was -5.64% and -29.4% in test [8] (setting [22]); -22.3% (inactive) and -21% (inactive) in [9] (at 0.5 µM); -26.3% and -32% in test [9] (setting [15]); -30.5% and -31.6% in [9] (setting [16]); 7.25% and 16.2% in test [10] (setting [23]); 0.7% (inactive) and -0.32% (inactive) in test [10] (at 0.5 µM). The inhibition in [10] (setting [24]) is 5.02% and -8.46%; in test [11], 3.46% (inactive) and 6.94% (inactive); in test [11] (setting [25]) it was 2.28% and -1.45%; in test [11] (setting [26]) it was 8.6% and 1.46%.
For the compound `Nc1nc(OCc2ccccc2)c2[nH]cnc2n1`, the period change in test [13] was -0.35 h (inactive). In addition, the inhibition in [1] was -2% (inactive). Also, the fluorescence ratio (interference) in [2] is 0.9 (inactive). Besides, the compound was classed as inactive in test [3]. Besides, the z-score in [4] is -0.125 (inactive).
As for `COc1ccc(-c2c(-c3ccc(O)cc3O)n[nH]c2C)cc1`, the z-score in test [4] was -1.81 (inactive).
For `Cc1cn([C@@H]2O[C@H](CO)[C@@H](O)[C@@H]2F)c(=O)[nH]c1=O`, the inhibition is -24% (inactive) in test [5] (at 0.5 µM); -37.2% in test [5] (setting [14]); -20.9% in test [5] (setting [15]); -19% in test [5] (setting [16]); -20.9% (inactive) in [6] (at 0.5 µM); -6.05% in test [6] (setting [17]). The inhibition was -15.6% in test [6] (setting [18]); -11.4% (inactive) in test [7] (at 0.5 µM); -16% in test [7] (setting [19]); -8.28% in test [7] (setting [20]); -3.54% (inactive) in test [8] (at 0.5 µM); -7.92% in test [8] (setting [21]). The inhibition in test [8] (setting [22]) is 2.99%; in test [9] (at 0.5 µM) it was -27.6% (inactive); in test [9] (setting [15]) it was -30.2%; in test [9] (setting [16]) it was -44.4%; in test [10] (setting [23]), -5.53%; in test [10] (at 0.5 µM), -5.97% (inactive). The inhibition in test [10] (setting [24]) is 11.6%; in test [11] it was 10.9% (inactive); in test [11] (setting [25]) it was 14.5%; in test [11] (setting [26]), 15.4%.
For the compound `Nc1nc(N)c(N=O)c(OCC2CCCCC2)n1`, the inhibition in [1] is -2% (inactive). In addition, the fluorescence ratio (interference) in test [2] was 0.9 (inactive). Further, the call in test [3] was inactive. Moreover, in [4], the z-score is 1.21 (inactive).
